Data taken from PubChem BioAssay.
Calls of active or inactive are those of the source.

Assays:
[1] = E. coli DRC41 culture turbidity changes, primary screen, E. coli filamentation inducer project, strain DRC41, OD650, 48 h (AID 1152);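 note: E. coli MC1000 strain DRC41 lacking acrAB efflux pump and sulA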; conditions: E. coli DRC41 (acrAB sulA), higher = more signal, called active from +8 up or from −8 down
[2] = small-molecule binders of probe aLefty1, primary screen, biochemical, small-molecule microarray, 635/667 nm fluorescence (AID 1153); conditions: higher = more signal;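 note: score merges spot fluorescence with signal-to-noise ratio from the scanned slide images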
[3] = PSAC antagonists in infected red cells, primary screen, cell-based, P. falciparum Indochina, OD700, 1 h (AID 1154); conditions: P. falciparum Indochina infected RBC osmotic lysis, higher = more signal, called active from +8 up or from −8 down
[4] = PSAC antagonists in infected red cells, primary screen, cell-based, P. falciparum Indochina, OD700, 2 h (AID 1155);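 note: lysis reports solute entry through the parasite surface anion channel PSAC; channel blockers reduce lysis of infected cells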; conditions: P. falciparum Indochina infected erythrocytes, osmotic lysis OD700; higher = more signal, called active from +8 up or from −8 down
[5] = osmotic lysis modulators in infected erythrocytes, primary screen, PSAC antagonist project, cell-based, P. falciparum Indochina, OD700, 3 h (AID 1156); conditions: higher = more signal, called active from +8 up or from −8 down
[6] = PSAC antagonists in infected red cells, primary screen, cell-based, P. falciparum Indochina, OD700, 18 h (AID 1157); conditions: P. falciparum Indochina infected erythrocytes, osmotic lysis OD700, 18 h; higher = more signal, called active from +8 up or from −8 down
[7] = modulators of S6 phosphorylation in cells, primary screen, cell-based, A549, cytoblot, luminescence, serum-stimulated (AID 1158); conditions: A549 phospho-S6 cytoblot, 5 h, higher = more signal;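 note: serum-stimulated A549 lung adenocarcinoma cells; signal is phosphorylated S6 detected by cytoblot immunostaining with HRP secondary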
[8] = target: NADPH oxidase 2 (Homo sapiens) (UniProt P04839); assay: NOX2-dependent H2O2 signal modulators, primary screen, NOX inhibitor project, cell-based, HEK293-NOX2, PMA-stimulated, Amplex Red fluorescence (AID 1159); conditions: 45 min, higher = more signal, called active from +8 up or from −8 down; note: test concentration not given here
Sequence of NADPH oxidase 2 (Homo sapiens) (P04839 whole entry, looked up): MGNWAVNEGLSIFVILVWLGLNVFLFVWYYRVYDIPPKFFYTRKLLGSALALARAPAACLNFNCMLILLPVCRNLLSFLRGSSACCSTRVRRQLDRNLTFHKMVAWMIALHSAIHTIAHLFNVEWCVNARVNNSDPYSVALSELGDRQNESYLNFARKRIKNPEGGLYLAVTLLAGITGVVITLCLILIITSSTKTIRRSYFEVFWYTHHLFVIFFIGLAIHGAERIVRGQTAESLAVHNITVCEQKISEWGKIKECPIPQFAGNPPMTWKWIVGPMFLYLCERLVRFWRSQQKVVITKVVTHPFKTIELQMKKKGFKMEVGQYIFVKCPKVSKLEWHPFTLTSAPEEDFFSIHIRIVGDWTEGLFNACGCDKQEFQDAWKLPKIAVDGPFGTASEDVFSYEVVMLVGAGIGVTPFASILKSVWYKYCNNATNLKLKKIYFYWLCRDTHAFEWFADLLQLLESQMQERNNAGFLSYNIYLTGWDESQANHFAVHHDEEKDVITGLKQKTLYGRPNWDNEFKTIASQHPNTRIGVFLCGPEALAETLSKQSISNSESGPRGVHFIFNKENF

[9] = target: NADPH oxidase 4 (Homo sapiens) (UniProt Q9NPH5); assay: NOX4-dependent H2O2 signal modulators, primary screen, NOX inhibitor project, cell-based, HEK293-NOX4, tetracycline-induced, Amplex Red fluorescence (AID 1160); conditions: 45 min, higher = more signal, called active from +8 up or from −8 down
Sequence of NADPH oxidase 4 (Homo sapiens) (Q9NPH5 whole entry, looked up): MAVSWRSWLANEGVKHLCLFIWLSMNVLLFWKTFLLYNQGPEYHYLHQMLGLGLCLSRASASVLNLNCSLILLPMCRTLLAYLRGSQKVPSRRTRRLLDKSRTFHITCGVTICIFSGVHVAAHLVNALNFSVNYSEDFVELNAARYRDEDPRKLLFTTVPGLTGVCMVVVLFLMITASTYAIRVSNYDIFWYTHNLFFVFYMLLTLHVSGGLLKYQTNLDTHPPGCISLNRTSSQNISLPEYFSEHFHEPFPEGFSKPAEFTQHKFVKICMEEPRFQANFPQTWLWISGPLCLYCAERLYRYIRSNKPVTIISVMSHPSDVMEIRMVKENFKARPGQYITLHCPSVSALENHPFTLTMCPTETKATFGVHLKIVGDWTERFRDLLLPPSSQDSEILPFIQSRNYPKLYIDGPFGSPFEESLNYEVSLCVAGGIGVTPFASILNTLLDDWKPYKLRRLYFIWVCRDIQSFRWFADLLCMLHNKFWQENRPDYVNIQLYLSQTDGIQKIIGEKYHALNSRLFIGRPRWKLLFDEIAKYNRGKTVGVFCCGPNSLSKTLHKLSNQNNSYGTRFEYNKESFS

[10] = target: NADPH oxidase 5 (Homo sapiens) (UniProt Q96PH1); assay: NOX5-dependent H2O2 signal modulators, primary screen, NOX inhibitor project, cell-based, HEK293-NOX5, Amplex Red fluorescence (AID 1161); conditions: HEK293-NOX5, ionomycin, 45 min, higher = more signal
Sequence of NADPH oxidase 5 (Homo sapiens) (Q96PH1 whole entry, looked up): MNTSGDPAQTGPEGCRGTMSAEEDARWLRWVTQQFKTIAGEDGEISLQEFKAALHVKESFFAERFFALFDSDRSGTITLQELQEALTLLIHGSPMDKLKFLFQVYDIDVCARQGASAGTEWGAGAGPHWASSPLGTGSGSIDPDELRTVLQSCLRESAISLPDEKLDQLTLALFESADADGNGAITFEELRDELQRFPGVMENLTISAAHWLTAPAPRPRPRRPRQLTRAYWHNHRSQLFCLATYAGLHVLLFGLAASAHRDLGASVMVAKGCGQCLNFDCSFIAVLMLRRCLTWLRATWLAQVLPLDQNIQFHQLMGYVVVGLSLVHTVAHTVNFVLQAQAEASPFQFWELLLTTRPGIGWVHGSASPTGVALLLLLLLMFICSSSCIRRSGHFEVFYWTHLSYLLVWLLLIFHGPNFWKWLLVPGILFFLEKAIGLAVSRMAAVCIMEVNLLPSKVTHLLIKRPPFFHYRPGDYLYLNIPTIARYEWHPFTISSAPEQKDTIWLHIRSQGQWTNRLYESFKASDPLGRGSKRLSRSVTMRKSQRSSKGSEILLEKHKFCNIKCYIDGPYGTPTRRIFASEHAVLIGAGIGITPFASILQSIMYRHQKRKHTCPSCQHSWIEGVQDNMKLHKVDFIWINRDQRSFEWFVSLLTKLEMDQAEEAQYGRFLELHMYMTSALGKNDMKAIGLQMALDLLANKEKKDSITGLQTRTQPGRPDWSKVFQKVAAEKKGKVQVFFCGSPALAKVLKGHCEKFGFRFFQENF

[11] = A549 cell viability effects, profiling panel, calcein-AM fluorescence, 48 h, basal (AID 1162); conditions: higher = more signal; note: test concentration not given here
[12] = adipocyte viability effects, profiling panel, cell-based, 3T3-L1 adipocytes, calcein-AM fluorescence, 48 h, basal (AID 1163); conditions: 3T3-L1 adipocytes viability, higher = more signal; note: test concentration not given here
[13] = HepG2 cell viability effects, profiling panel, calcein-AM fluorescence, 48 h, basal (AID 1164); conditions: higher = more signal; note: test concentration not given here
[14] = MM1S cell viability effects, profiling panel, calcein-AM fluorescence, 48 h, basal (AID 1165); conditions: higher = more signal;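 note: viability of MM1S multiple myeloma cells under basal unstimulated conditions; test concentration not given here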
[15] = basal RPMI8226 viability, no added stimulus, profiling panel, cell-based, calcein-AM fluorescence, 48 h, PK04 Diversity Set (AID 1166); conditions: RPMI8226 myeloma viability, higher = more signal;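 note: cells grown under basal conditions without added stimulus; test concentration not given here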
[16] = basal HepG2 mitochondrial membrane potential changes, profiling panel, cell-based, JC-1 fluorescence, 24 h, 100 nL compound (AID 1167); conditions: higher = more signal; note: test concentration not given here
[17] = basal 3T3-L1 adipocyte mitochondrial potential changes, profiling panel, cell-based, JC-1 fluorescence, 3T3-L1 adipocytes, 24 h, 100 nL compound (AID 1168); conditions: JC-1 mitochondrial fluorescence, higher = more signal, called active from +8 up or from −8 down; note: test concentration not given here
[18] = basal RPMI8226 mitochondrial membrane potential changes, profiling panel, cell-based, JC-1 fluorescence, 24 h, 100 nL compound (AID 1169); conditions: RPMI8226 myeloma, JC-1 mitochondrial potential fluorescence, higher = more signal; note: test concentration not given here
[19] = basal MM1S mitochondrial membrane potential changes, profiling panel, cell-based, JC-1 fluorescence, 24 h, 100 nL compound (AID 1170); conditions: higher = more signal; note: test concentration not given here
[20] = A549 lung cancer cell viability effects, profiling panel, resazurin fluorescence, 24 h, PK04 Diversity Set (AID 1171); conditions: higher = more signal, called active from +8 up or from −8 down; note: test concentration not given here

| Compound | z-score [1] | composite z-score [2] | z-score [3] | z-score [4] | z-score [5] | z-score [6] | z-score [7] | z-score [8] | z-score [9] | z-score [10] | z-score [11] | z-score [12] | z-score [13] | z-score [14] | z-score [15] | z-score [16] | z-score [17] | z-score [18] | z-score [19] | z-score [20] |
| --- | --- | --- | --- | --- | --- | --- | --- | --- | --- | --- | --- | --- | --- | --- | --- | --- | --- | --- | --- | --- |
| CC(=O)OC[C@H]1O[C@H](CC=NOCC[C@@H]2C=C[C@H](OC(C)=O)[C@@H](COC(C)=O)O2)C=C[C@@H]1OC(C)=O | 0.645 (inactive) | 0.0483 | 0.421 (inactive) | 0.678 (inactive) | 0.286 (inactive) | 0.219 (inactive) | -0.696 | -0.175 (inactive) | 0.484 (inactive) | -0.705 | -0.542 | -0.282 | -0.441 | 0.0077 | -0.786 | -0.314 | -0.267 (inactive) | 0.503 | 0.394 | 0.125 (inactive) |
| CC(=O)OC[C@H]1O[C@@H](ON=C(C)CCN2CCCCc3nc(C)c(C)cc32)[C@H](OC(C)=O)[C@@H](OC(C)=O)[C@@H]1OC(C)=O | -0.998 (inactive) | -0.0601 | -0.323 (inactive) | -0.558 (inactive) | 1.16 (inactive) | -1.5 (inactive) | 0.314 | -1.31 (inactive) | -1.24 (inactive) | -2.54 | -1.33 | 1.58 | -0.716 | 0.224 | -2.19 | 0.203 | 0.327 (inactive) | -0.832 | -0.411 | -0.101 (inactive) |
| C[C@@H]1CC[C@H]2C(=O)OC(CN3C(=O)c4ccccc4C3=O)CN2[C@H]1c1ccc(Br)cc1 (stereo not given in full) | 0.634 (inactive) | 0.0315 | 3.61 (inactive) | 0.63 (inactive) | -0.694 (inactive) | 0.246 (inactive) | 0.134 | 0.371 (inactive) | 0.182 (inactive) | -0.055 | 0.0752 | -0.0986 | 0.182 | 0.49 | 0.447 | 0.239 | -0.105 (inactive) | -0.911 | 1.67 | 0.705 (inactive) |
| COc1ccc(O[C@H]2C=C[C@@H](c3ccccc3)O[C@@H]2CON=C2c3cc(OC)ccc3O[C@H](c3cccc(OC)c3)[C@H]2O)cc1 | -1.41 (inactive) | -0.237 | 4.7 (inactive) | 1.12 (inactive) | -0.392 (inactive) | 0.442 (inactive) | -1.1 | -0.0682 (inactive) | 0.264 (inactive) | 0.562 | 0.344 | -1.17 | 0.189 | -0.0952 | -1.04 | 0.422 | -2.37 (inactive) | -0.326 | -0.0381 | -0.142 (inactive) |
| CCN1C(=O)[C@H]2[C@@H]3C(=CC[C@H]2C1=O)C(=O)[C@H]1O[C@H]1[C@H]3O | -1.08 (inactive) | -0.214 | 1.17 (inactive) | 0.497 (inactive) | 0.244 (inactive) | 0.282 (inactive) | -0.383 | 0.428 (inactive) | -1.86 (inactive) | 0.121 | -0.163 | 0.634 | -0.929 | -3.04 | -3.9 | -2.06 | 0.772 (inactive) | -0.991 | -2.82 | -1.17 (inactive) |
| CC(CCN1CCc2nc(-c3ccccc3)c(-c3ccccc3)cc2C1)=NO[C@@H](C)c1cc(-c2c(C)cc(C)cc2C)no1 | -1.03 (inactive) | -0.0099 | -0.0185 (inactive) | -0.429 (inactive) | 1.5 (inactive) | -1.37 (inactive) | 0.831 | -0.861 (inactive) | -0.901 (inactive) | -0.296 | -0.826 | 0.998 | 0.321 | -0.494 | -1.25 | 2.47 | -1.15 (inactive) | -0.535 | -1.62 | 0.235 (inactive) |
| C[C@@H](c1ccccc1)N1C(=O)[C@H]2[C@H]3[C@H](O)[C@H](O)CC(=NOCc4ccccc4)[C@@H]3CC[C@H]2C1=O | -1.42 (inactive) | 0.426 | 2.92 (inactive) | 0.117 (inactive) | 0.826 (inactive) | 0.479 (inactive) | -0.547 | -0.666 (inactive) | 0.115 (inactive) | 0.12 | 0.048 | -0.0375 | -0.628 | 0.67 | -2.15 | -0.265 | -0.985 (inactive) | -0.0343 | 0.645 | -0.273 (inactive) |
| C[C@H]1CC[C@H]2C(=O)OC(COc3ccc(C(C)(C)C)cc3)CN2[C@@H]1c1ccc(Br)cc1 (stereo not given in full) | 0.786 (inactive) | -0.103 | 1.39 (inactive) | 0.0974 (inactive) | -1.24 (inactive) | 0.0011 (inactive) | 0.0307 | 0.426 (inactive) | 0.317 (inactive) | 0.671 | 2.19 | 0.193 | 0.349 | 0.793 | 0.253 | 0.745 | -0.414 (inactive) | 0.566 | 0.855 | 0.479 (inactive) |
| COC(=O)C(C(=O)OC)C1CCCC(=O)C1 (stereo not given) | -1.06 (inactive) | -0.284 | 0.69 (inactive) | -0.176 (inactive) | 0.426 (inactive) | -0.29 (inactive) | 0.649 | -1.18 (inactive) | -1.61 (inactive) | 0.921 | 0.219 | 0.585 | -0.526 | -0.68 | -1.34 | -0.108 | -0.078 (inactive) | 0.753 | 1.15 | -1.14 (inactive) |
